Screens deposited in PubChem BioAssay by The Scripps Research Institute Molecular Screening Center.
SRC1 TRFRET art – counter-screen for PPARgamma SRC-1 recruitment agonists: TR-FRET artefact | TR-FRET detection artefact counter-screen, emission ratio; stronger effect = higher value | TR-FRET ratio at 8 µM | 99,000 compounds, 0.34% hits | AID 1051; in the data active means TR-FRET ratio above about 2300
TR-FRET SRC-2 ct – counter-screen for PPARgamma SRC-2 recruitment agonists: TR-FRET artefact | stronger effect = higher value | TR-FRET ratio at 8 µM | 200,000 compounds, 0.4% hits | AID 1049
SRC3 TRFRET art – TR-FRET artefact, counter-screen to PPARgamma/SRC-3 agonist assay; TR-FRET ratio at 8 µM; 99,000 compounds, 0.39% hits; PPARgamma/SRC-3 format; stronger effect = higher value
PPARg SRC-2 ag – promotes SRC-2 coactivator recruitment by human PPARgamma; P37231; PPARgamma LBD-SRC-2 recruitment, biochemical; activation, % at 8 µM; 200,000 compounds, 0.34% hits; AID 1032; in the data active means activation above about 22%
Target sequence (P37231 whole entry, looked up, the tested form may be a part): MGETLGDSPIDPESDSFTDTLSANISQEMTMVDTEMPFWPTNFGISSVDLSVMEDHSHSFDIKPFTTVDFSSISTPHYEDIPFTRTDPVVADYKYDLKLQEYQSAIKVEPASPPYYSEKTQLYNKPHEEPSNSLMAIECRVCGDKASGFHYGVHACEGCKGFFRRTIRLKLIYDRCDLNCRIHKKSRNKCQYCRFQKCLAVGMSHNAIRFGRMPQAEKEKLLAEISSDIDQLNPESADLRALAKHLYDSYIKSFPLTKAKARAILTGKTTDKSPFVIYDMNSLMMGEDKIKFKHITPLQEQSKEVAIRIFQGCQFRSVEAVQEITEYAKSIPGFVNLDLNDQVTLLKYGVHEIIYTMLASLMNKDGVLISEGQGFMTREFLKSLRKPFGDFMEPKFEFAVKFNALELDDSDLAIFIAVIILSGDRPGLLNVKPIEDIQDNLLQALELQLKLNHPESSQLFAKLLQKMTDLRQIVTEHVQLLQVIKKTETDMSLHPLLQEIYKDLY
PPARg SRC3 recr – promotes SRC-3 coactivator recruitment by human PPARgamma; P37231; biochemical PPARgamma/SRC-3 coactivator recruitment assay; activation, % at 8 µM; 200,000 compounds, 0.26% hits; AID 731; in the data active means activation above about 23%
PPARg SRC-1 ag – agonists of human PPARgamma SRC-1 coactivator recruitment; activation, % at 8 µM; PPARgamma-SRC-1 coactivator recruitment biochemical assay; 200,000 compounds, 0.41% hits; P37231; in the data active means activation above about 19%
Numbers stand for hits; i = inactive; nt = no result given. Hits are enriched below; roughly 0.9% of the tested compounds scored in any of these assays. Unless noted, no stated cut-off is given here; in the data, active means TR-FRET ratio above about 2000; inactive means the rest.

SMILES | SRC1 TRFRET art | TR-FRET SRC-2 ct | SRC3 TRFRET art | PPARg SRC-2 ag | PPARg SRC3 recr | PPARg SRC-1 ag
CSc1ccc(S(=O)(=O)Nc2ccc(OCC(=O)N3CCOCC3)cc2)cc1 | i | i | i | i | i | i
Cc1ccc(C(=O)Nc2ccc(Oc3ccc(C(=O)O)c(C(=O)O)c3)cc2)cc1C | nt | i | nt | 22 | i | i
CC1CCCC(NC(=O)COC(=O)[C@@H](NC(=O)c2ccco2)C(C)C)C1C (stereo not given in full) | i | i | i | i | i | i
CC(C)(C)C(=O)NC(=S)NNC(=O)c1ccc(Cl)cc1Cl | i | i | i | i | i | i
O=C(CSc1nc(C2CC2)nc2ccccc12)N1c2ccccc2Sc2ccc(C(F)(F)F)cc21 | nt | 1994 | nt | i | i | i
Cc1ccc2c(c1)sc(=NC(=O)c1cccs1)n2C | 2965 | i | 3246 | i | i | i
CC(Cc1ccsc1)NC(=O)CCc1nnc(CCc2ccccc2)o1 (stereo not given) | i | i | i | i | i | i
CCOC(=O)c1ccc(N2CSC3=C(C#N)C(c4cccs4)CC(=O)N3C2)cc1 (stereo not given) | nt | 2211 | nt | i | i | i
COc1ccc2nc(C)cc(SCC(=O)NNC(=O)COc3ccc(C)cc3)c2c1 | nt | i | nt | i | i | i
C=CCN(CC=C)Cc1c(O)ccc2c1oc(=O)c1ccccc12 | nt | i | nt | i | i | 21
Cc1ccc(-n2c(C)cc(C(=O)COc3c(CO)cc(F)cc3CO)c2C)cc1C | i | i | i | 22 | i | i
O=S1(=O)N=C(Oc2cccc3ccccc23)c2ccccc21 | nt | i | nt | i | i | i
CCCc1ccc(Oc2cc(N3CCOCC3)nc(-c3ccccc3)n2)cc1 | nt | i | nt | i | i | i
O=C(Nc1cccnc1)c1sc2cccc(F)c2c1Cl | i | i | i | i | i | i
COc1ccc(/C=C\C(=O)NCc2ccc3c(c2)cc(C)n3C)cc1OC | i | i | 2112 | i | i | i
Cc1cccc(NC(=S)Nc2ccc(N3CCOCC3)cc2)c1C | i | 1974 | i | i | i | i
COc1ccc(N2CCC(CNC(=O)Nc3ccccc3)C2)cc1 (stereo not given) | nt | i | nt | 23.6 | i | i
Cc1sc2nc3c(SC(C)C(=O)O)cc(C(=O)c4ccccc4O)cn3c(=O)c2c1C (stereo not given) | i | i | i | i | 32.6 | i
O=C(N/N=C/C=C\c1ccccc1[N+](=O)[O-])c1ccco1 | i | 1978 | i | i | i | i
COc1ccc(C2CC(c3ccccc3)=NN2C(=O)COC(=O)c2cccc(S(=O)(=O)N3CCOCC3)c2)cc1 (stereo not given) | 2459 | 2061 | 2328 | i | i | i
COc1ccc(NC(=O)c2oc3cc(C)c(C)cc3c2C)c(OC)c1 | nt | i | nt | i | i | i
Cn1c(SCCCC(=O)c2ccc(Br)cc2)nnc1-c1ccncc1 | nt | i | nt | i | i | i
CCOC(=O)C1=C(C)Nc2ccccc2N=C1NC(=O)c1ccc(Cl)c(S(=O)(=O)N2CCCC2)c1 | i | i | 2223 | i | i | i
O=c1c(-c2n[nH]c(=S)n2-c2ccccc2)cccn1Cc1cccc(Cl)c1 | i | 1986 | i | i | i | i
CN(Cc1ccccc1)S(=O)(=O)c1ccc(Cl)nc1 | nt | i | nt | i | i | i
SMILES | SRC1 TRFRET art | TR-FRET SRC-2 ct | SRC3 TRFRET art | PPARg SRC-2 ag | PPARg SRC3 recr | PPARg SRC-1 ag
O=S(=O)(c1ccccc1)N1CCN(c2nc(-c3cccs3)nc3ccccc23)CC1 | i | i | i | i | i | i
Cc1ccc2nc(SCC(=O)N3c4ccccc4CC3C)c(C)cc2c1 (stereo not given) | nt | i | nt | i | i | i
CC(O)CN(Cc1cccc(Cl)c1)CC(C)O (stereo not given) | nt | i | nt | i | i | i
CN1/C(=C\C(=O)COc2ccc3c(c2)OCO3)C(C)(C)c2ccccc21 | nt | 2258 | nt | i | i | i
Cn1c(C(=O)N2CCN(Cc3ccc4c(c3)OCO4)CC2)cc2c(=O)n(C)c3ccccc3c21 | nt | i | nt | i | i | i
CCn1c(SCC(=O)NC2CCCCC2)nnc1-c1cccs1 | nt | i | nt | i | i | i
COC(=O)c1sccc1NC(=O)COc1ccc(Cl)cc1Cl | i | i | i | i | i | i
Cc1cccc(N2C(S)=C(C#N)C(=O)NC2c2ccco2)c1 (stereo not given) | i | i | i | i | i | i
O=C(Cc1ccccc1)Nc1cccc(C(=O)O)c1O | i | i | i | i | i | i
CCN(CC)S(=O)(=O)c1cccc(NC(=O)COC(=O)c2n[nH]c(=O)c3ccccc23)c1 | i | i | i | i | i | 21.8
